As a reminder, the inhibition is the drop in the measured response relative to a control, in per cent.

A number with no mark means an inactive call.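 How the source made its calls: active means at least 20% inhibition of 6-phosphogluconate dehydrogenase activity; inactive means the rest.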

The target of this assay is 6-phosphogluconate dehydrogenase, decarboxylating (Homo sapiens) (UniProt P52209). The assay can be described thus: 6PGD enzyme inhibitors, primary screen, biochemical, human, recombinant enzyme, NADPH absorbance (AID 1159550). The following applies: recombinant 6PGD, NADPH absorbance 341 nm; at 10 µM; hits give high values.
Chain of 6-phosphogluconate dehydrogenase, decarboxylating (Homo sapiens) (P52209 whole entry, looked up): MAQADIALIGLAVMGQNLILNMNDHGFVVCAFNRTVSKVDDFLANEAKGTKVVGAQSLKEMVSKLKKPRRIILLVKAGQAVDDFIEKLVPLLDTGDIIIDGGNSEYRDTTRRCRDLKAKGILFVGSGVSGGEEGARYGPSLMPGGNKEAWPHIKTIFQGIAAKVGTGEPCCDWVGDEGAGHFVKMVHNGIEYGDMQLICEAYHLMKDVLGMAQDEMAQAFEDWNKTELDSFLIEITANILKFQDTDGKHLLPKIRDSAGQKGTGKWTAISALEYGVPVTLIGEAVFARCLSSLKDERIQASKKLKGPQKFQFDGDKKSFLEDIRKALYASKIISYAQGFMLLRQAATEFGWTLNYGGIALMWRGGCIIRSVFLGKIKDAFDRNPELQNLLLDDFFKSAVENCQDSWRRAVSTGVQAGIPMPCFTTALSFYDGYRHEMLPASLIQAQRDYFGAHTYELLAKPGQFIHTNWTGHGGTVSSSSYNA
For the compound `COc1c2c(cc3c1OCO3)[C@]13C=C[C@H](OC)C[C@H]1N(C2)C[C@@H]3O`, the inhibition was -2.74%.

For the compound `CC[C@@H](C)C(=O)O[C@H]1[C@H](O)[C@H]2[C@@H](CN3C[C@@H](C)CC[C@H]3[C@@]2(C)O)[C@@H]2C[C@]34O[C@]5(O)[C@@H](OC(=O)[C@@](C)(O)[C@@H](C)O)CC[C@@]3(C)[C@@H]5[C@@H](OC(C)=O)[C@@H](OC(C)=O)[C@H]4[C@@]21O`, the inhibition was 7.64%.

On to `CO[C@H]1[C@H](O)[C@H](O[C@H]2CC[C@@]3(C=O)[C@H](CC[C@@H]4[C@@H]3CC[C@]3(C)[C@@H](C5=CC(=O)OC5)CC[C@]43O)C2)O[C@@H](C)[C@@H]1O`, for which the inhibition was -22%.

Regarding `CC[C@H](C)C(=O)O[C@@H]1C[C@@]2(C)[C@H](c3ccoc3)OC(=O)C[C@]23OC2(C)O[C@@]34[C@H](OC(=O)C(C)C)C3(O)[C@@H](OC(=O)[C@@]5(C)O[C@@H]5C)C5(C)C[C@]3(O)[C@](C)([C@H]5CC(=O)OC)[C@@]14O2` (stereo not given in full), the inhibition was 3.98%.

With `CCN1CC2(COC)C(O)CC(OC)C34C5CC6(O)C(OC)C(O)C(OC(C)=O)(C5C6OC(=O)c5ccccc5)C(C(OC)C23)C14` (stereo not given), the inhibition is 17.1%.

Regarding `C=C1[C@@H]2CC[C@H]3[C@]4(C)C[C@H](O[C@@H]5O[C@H](CO)[C@@H](OS(=O)(=O)O)[C@H](OS(=O)(=O)O)[C@H]5OC(=O)CC(C)C)C[C@@H](C(=O)O)[C@H]4CC[C@]3(C2)[C@H]1O`, the inhibition is 5.29%.

Turning to `O=C1CC2OCC=C3CN4CCC56c7ccccc7N1C5C2C3CC46` (stereo not given), the inhibition was -2.71%.

Consider `CC1=CC(=O)C2=C(C)C[C@H](O)[C@H]3[C@H](C)C(=O)O[C@@H]3C12` (stereo not given in full), for which the inhibition was -7.67%.

As for `CC[C@H]1/C=C\C=C\C[C@H](C)[C@@H](O)[C@](C)(O)C(=O)[C@H](C)[C@@H](O)C(C)C(=O)[C@H](C)[C@H](O)[C@@H](C)/C=C/C(=O)OC2C(C)[C@H](CC1)O[C@@]1(CC[C@@H](C)[C@@H](CC(C)O)O1)[C@@H]2C` (stereo not given in full), the inhibition was -4.41%.

Consider `C/C=C(\C)C(=O)OC1CCC2(C)C3CCC4C5(O)CC(O)C6(O)C(CN7CC(C)CCC7C6(C)O)C5(O)CC42OC13O` (stereo not given), for which the inhibition was 6.21%.

As to `C[C@]12CC[C@@H](OS(=O)(=O)O)C[C@@H]1CC[C@@H]1[C@@H]2CC[C@]2(C)C(=O)CC[C@@H]12`, the inhibition is 5.35%.

With `CC1(C)[C@H](O)CC(=O)[C@@]2(C)[C@@H]1CC(=O)[C@]1(C)[C@H]2CC[C@@]2(C)[C@H](c3ccoc3)OC(=O)[C@H]3O[C@]321`, the inhibition was 8.09%.

`CNC(=O)O/N=C(/C)SC`: the inhibition is -23.1%.

`C#CCOS(=O)OC1CCCCC1Oc1ccc(C(C)(C)C)cc1` (stereo not given): the inhibition was -21.1%.

Regarding `CC(C)OC(=O)Nc1cccc(Cl)c1`, the inhibition was -6.1%.

Take `O=C(CC[N+](=O)[O-])OC[C@H]1O[C@@H](O)[C@H](OC(=O)CC[N+](=O)[O-])[C@@H](OC(=O)CC[N+](=O)[O-])[C@@H]1OC(=O)CC[N+](=O)[O-]`: the inhibition was 0.279%.

`CN1[C@@H]2C[C@@H]3C[C@H]1[C@H](O)[C@H]2O3`: the inhibition is -5.75%.

As for `CCOP(=S)(OCC)SCCSCC`, the inhibition was 3.96%.

As to `CCCCN(CC)c1c([N+](=O)[O-])cc(C(F)(F)F)cc1[N+](=O)[O-]`, the inhibition is -9.8%.

`C=C(C)C(=O)/C(=C/C(=O)O)OC`: the inhibition was 12.8%.

Consider `CNC(=O)O/N=C/C(C)(C)SC`, for which the inhibition was -1.92%.

On to `Cc1ccc2cc3c(ccc4ccccc43)c3c2c1CC3`, for which the inhibition was -6.1%.

As to `ClC1=C(Cl)C2(Cl)C3C(Cl)C(Cl)CC3C1(Cl)C2(Cl)Cl` (stereo not given), the inhibition was -19%.

Consider `CN[C@@H](Cc1c[nH]c2ccccc12)C(=O)O`, for which the inhibition was 8.96%.

Consider `CCCCSP(=O)(SCCCC)SCCCC`, for which the inhibition is 10.6%.

The record behind these values is PubChem BioAssay.
